# Compound activity as filed in PubChem.
# IL1B secr inh: qHTS for Inhibitors of Inflammasome Signaling: IL-1-beta AlphaLISA Primary Screen | THP-1 LPS/ATP IL-1B secretion, AlphaLISA, 16 h; active compounds read low | activity change, % at 57.5 µM | hit rate 4.7% among 360,000 | AID 743279, 2014; in the data active = activity change below about -50%; inconclusive = mostly about -30% to -49%
#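 Secreted IL-1B measured by AlphaLISA bead assay after 16 h compound exposure of THP-1 cells; compounds (final up to 57.5 uM) added 1 h before LPS (250 ng/mL) and ATP (1.25 mM) stimulation; lower signal means less secretion.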
# Giardia killer: Small Molecules that selectively kill Giardia lamblia: qHTS; AID 540267, 2011; hit rate 0.15% among 340,000; Giardia lamblia trophozoite viability; activity change, % at 7.66 µM, hits read low; in the data active = activity change below about -80%; inconclusive = between about -30% and that limit;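 also: parasites exposed to compound for two days anaerobically before the ATP read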
#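 Media and compound were dispensed first, then trophozoites at 100 cells/well; plates sat 48 hrs at 37 deg C without oxygen before ATP luminescence reagent was added and read after 15-30 min at room temperature.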
# ELG1 repair inh: qHTS screen for small molecules that inhibit ELG1-dependent DNA repair in human embryonic kidney (HEK293T) cells expressing luciferase-tagged ELG1. AID 504467, 2011. hit rate 2.3% among 330,000. HEK293T ELG1-luciferase reporter, luminescence, 16 h; DNA damage induced by 5-fluorouridine. Potency, µM (series often up to 46.1 µM), most hits filed as inhibitors; also: nearly all actives have a fitted effect of over 55% in size
#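 DMSO vehicle served as the neutral condition. Each well held 2,000 cells given 5-fluorouridine plus compound; after 16 hr at 37 °C/5% CO2, ONE-Glo was added and luciferase measured 30 min later.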
# TDP1 block: qHTS Assay for Inhibitors of Tyrosyl-DNA Phosphodiesterase (TDP1). recombinant TDP1, AlphaScreen DNA substrate cleavage. Potency, µM (highest dose often 130 µM), actives largely listed as inhibitors. hit rate 0.28% among 350,000. AID 485290, 2010; also: nearly all actives have a fitted effect of over 40% in size
# Target sequence (Q9NUW8 whole entry, looked up): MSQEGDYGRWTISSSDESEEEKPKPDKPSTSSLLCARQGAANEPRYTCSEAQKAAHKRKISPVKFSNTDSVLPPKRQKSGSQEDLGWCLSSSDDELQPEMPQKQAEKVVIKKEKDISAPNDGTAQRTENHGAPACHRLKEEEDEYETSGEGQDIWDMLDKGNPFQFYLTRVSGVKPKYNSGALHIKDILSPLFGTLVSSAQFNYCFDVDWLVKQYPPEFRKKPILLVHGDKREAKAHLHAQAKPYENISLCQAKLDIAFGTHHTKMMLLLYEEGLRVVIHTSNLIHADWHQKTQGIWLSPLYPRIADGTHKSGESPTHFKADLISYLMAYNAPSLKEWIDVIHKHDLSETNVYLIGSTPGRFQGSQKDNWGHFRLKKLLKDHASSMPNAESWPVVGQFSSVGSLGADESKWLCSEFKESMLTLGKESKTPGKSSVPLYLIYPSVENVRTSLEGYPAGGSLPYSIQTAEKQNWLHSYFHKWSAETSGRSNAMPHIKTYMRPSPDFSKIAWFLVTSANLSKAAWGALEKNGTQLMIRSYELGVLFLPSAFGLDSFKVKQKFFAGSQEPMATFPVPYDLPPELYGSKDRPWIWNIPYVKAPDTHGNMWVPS
#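 Compounds were preincubated with Tdp1 (1 nM final) for 15 min at room temperature before substrate (15 nM final) started a 5 min reaction; beads (10 ug/ml final) were then added for 10 min before AlphaScreen detection.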
# TDP1 cell CPT: qHTS for Inhibitors of human tyrosyl-DNA phosphodiesterase 1 (TDP1): qHTS in cells in presence of CPT; chicken DT40 Tdp1-/-;hTDP1 cells + 20 nM CPT, ATP luminescence, 48 h; Potency, µM (titrated, usually from 46.2 µM), actives largely listed as inhibitors; hit rate 12% among 420,000; AID 686979, 2013; also: nearly all actives have a fitted effect of over 55% in size
#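 Chicken DT40 Tdp1-/- cells stably complemented with human TDP1 were seeded at 400 cells/well in medium containing 20 nM camptothecin, exposed to pin-transferred compounds, and grown at 37 °C for at least 48 hr. Viability was read as ATP luminescence.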
# DT40 TDP1 no CPT: qHTS for Inhibitors of human tyrosyl-DNA phosphodiesterase 1 (TDP1): qHTS in cells in absence of CPT. DT40 Tdp1-/- hTDP1 cells, no CPT, ATP luminescence, 48 h. Potency, µM (series often up to 46.2 µM), actives largely listed as inhibitors. hit rate 15% among 420,000. AID 686978, 2013; also: nearly all actives have a fitted effect of over 55% in size
#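 DT40 Tdp1-/-;hTDP1 cells, no CPT (DMSO vehicle only), 400 cells/well; compounds pin-transferred; ≥48 hr, 37 °C; CellTiter-Glo 30 min RT dark, luminescence read.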
# Numbers stand for hits; 0 = inactive; ? = inconclusive; - = no result given; [ ] = dose if it differs, or a comment. Rows were chosen to be rich in hits. Some 19% of all compounds tested hit in one or more screens of this group. Unless noted, calls follow the shape of the dose curve; as a rule, active = well fitted curve in the direction sought with a large enough effect; inconclusive = small, poorly fitted or top-dose-only effect, or another doubt; inactive = no such curve, though single readings can be large; an effect the other way counts as inactive or inconclusive.
SMILES,IL1B secr inh,Giardia killer,ELG1 repair inh,TDP1 block,TDP1 cell CPT,DT40 TDP1 no CPT
O=C(O)c1ccc(NCCC2=CCCCC2)c([N+](=O)[O-])c1,0,0,0,0,0,0
O=c1ccc(Cl)cn1Cc1ccccc1F,0,0,0,0,0,0
COc1cccc(-c2nc(SCc3cc(=O)c4ccc(C)c(C)c4[nH]3)n[nH]2)c1,-,-,-,0,?,8.2µM
COc1ccc(OC)c(Nc2nc(-c3sc(NC(=O)CC(C)C)nc3C)cs2)c1,0,0,?,0,14.6µM,16.4µM
COc1cc(OC)cc(C2=Cc3ccccc3C(CC(C)=O)N2c2ccc(C#CC3(N)CCCCC3)cc2)c1 (stereo not given),0,-,-,-,?,?
CCCCCn1c(CCNC(=O)c2cccc(C)c2)nc2ccccc21,-,-,-,0,20.6µM,18.4µM
CCOc1cc(C(=O)OCC(=O)NCc2ccco2)cc(OCC)c1OCC,0,0,0,0,0,?
CCNc1nc(NCC)nc(N/N=C/c2ccc(O)c(O)c2)n1,0,0,?,0,23µM,0
O=C(c1csnn1)N1CCC2(CCCN(c3ccccc3)C2)CC1,-,-,-,-,0,?
Cc1ccc(CNC(=O)c2cc3c(=O)n(Cc4ccco4)ccc3nc2C)cc1,-,-,-,0,?,?
O=C(Nc1ccc2cn[nH]c2c1)c1c(Cl)cccc1Cl,0,0,0,0,0,?
O=C(CCc1nc(-c2ccccc2F)no1)NC1CCN(Cc2ccccc2)CC1,0,0,?,0,?,?
COc1ccccc1CNC(=O)c1cc2sccc2n1Cc1ccc(F)cc1,-,-,-,0,21µM,23µM
Cc1cc2c(cc1NC(=O)c1ccc(C(C)(C)C)cc1)n(C)c(=O)c(=O)n2C,-,-,-,0,23.1µM,25.9µM
CCc1cc2c(nc1CC)CCN(CC/C(C)=N/OC[C@@H](O)[C@@H]1O[C@@H]3OC(C)(C)O[C@@H]3[C@H]1O)C2,-,-,-,0[21 µM],-,-
COc1ccccc1NC(=O)C1=C(C)Nc2nc(SCc3ccccc3F)nn2C1c1cccs1 (stereo not given),-,-,-,0,8.2µM,9.2µM
CC(C)C[C@H](N)c1cn([C@@H](CCCCN)C(=O)N2CCNCC2)nn1,?,0,0,0,8.2µM,6.51µM
COc1ccc(S(=O)(=O)N2CCC(Oc3ccc(-n4cnnn4)cc3)CC2)cc1OC,-,-,-,0,?,?
COc1ccc(Cl)cc1Cn1c(C)c(C(=O)NCc2ccc3c(c2)OCCO3)sc1=O,0,-,-,-,?,18µM
COc1c(C(=O)Nc2nccs2)ccc2ccccc12,0,0,?,-,?,?
COc1ccccc1/C=N/NC(=O)c1nnn(-c2nonc2N)c1-c1ccccc1,0,0,-,-,0,0
Cc1cccc(C)c1NC(=O)C(c1ccccc1OC(F)(F)F)N1CCN(C)CC1 (stereo not given),0,-,-,-,0,0
O=C(Cc1ccc(Cl)c(Cl)c1)Nc1ccc(S(=O)(=O)Nc2ncccn2)cc1,0,0,0,0,0,0
COc1ccc(-c2cc(=O)oc3cc(O)ccc23)cc1,0,0,?,-,?,7.31µM
COc1ccc(-c2ccc3oc(-c4ccc(OC)cc4)c(C#CCO)c3c2)cc1,?,0,-,-,23µM,?
SMILES,IL1B secr inh,Giardia killer,ELG1 repair inh,TDP1 block,TDP1 cell CPT,DT40 TDP1 no CPT
Clc1ccccc1Cn1c(-c2cccs2)nc2ccccc21,-,-,-,0,?,?
CCOC(=O)c1ccc(NC(=O)Nc2cc3c(cc2N2CCCC2)n(C)c(=O)n3C)cc1,-,-,-,0,?,23µM
O=C(CC1SC(=O)NC1=O)Nc1ccc(Cl)cc1 (stereo not given),0,0,0,0,3.3µM,9.2µM
CCOC(=O)N1CCN(C(=O)CSc2nc3c([nH]c4ccccc43)c(=O)n2C)CC1,0,0,2.6µM,0,0,0
COc1ccccc1Cc1c(-c2ccc(C)cc2)nc2c(C)cc(Br)cn12,0,-,-,-,21µM,21µM
Cn1cccc1C(=O)OCC(=O)N1c2ccccc2NC(=O)C1(C)C,0,0,0,0,0,?
Cc1c(OC(C)C(=O)NCC2CCC(C(=O)O)CC2)ccc2c(-c3ccccc3)cc(=O)oc12 (stereo not given),0,0,0,-,0,0
CCc1ccc(-c2cc(C)no2)cc1S(=O)(=O)N1CCN(c2ccccn2)CC1,0,0,0,0,?,?
COc1ccccc1CNC(=O)CN(C)S(=O)(=O)c1ccc2c(c1)c(=O)n(C)c(=O)n2C,0,0,0,0,0,0
O=C(C1CCN(Cc2nc(Cc3cccc(F)c3)no2)CC1)N1CCOCC1,0,0,0,0,0,0
CC(C)(C)[C@H]1C=C(C(=O)N2CCN(Cc3ccc4c(c3)OCO4)CC2)O[C@@H](OCc2ccc(CO)cc2)C1,-61.3,0,5.17µM,0,20.6µM,18.4µM
O=C(NC1CCCCCCC1)C1CCN(c2nc3ccccc3o2)CC1,0,0,16.4µM,0,?,16.4µM
CCOc1cccc(/C=C/c2ccc3cccc(O)c3n2)c1OC,0,0,?,-,21µM,18µM
CCOC(=O)COc1ccc(Br)cc1/C=C/c1[nH]c(=O)[nH]c(=O)c1[N+](=O)[O-],-63.2,0,0,0,0,?
O=C(CN1c2ccccc2Sc2ccccc21)N/N=C/c1ccc(Cl)cc1,0,0,0,-,?,?
O=C(CN1c2ccccc2Sc2ccccc21)N/N=C/c1ccc(Cl)cc1Cl,0,0,0,-,?,18µM
CCCNC(=O)C1(C)CCCN(Cc2ccc3ccccc3c2)C1 (stereo not given),0,-,-,-,?,23µM
CC(NC(=O)CSc1nnc(-c2cccnc2)n1N)c1ccccc1 (stereo not given),0,0,0,0,0,0
CCOc1ccc(-c2cc(C(=O)NCCCn3ccnc3)c3ccccc3n2)cc1,0,0,0,0,?,?
CCCCN(C)Cc1c(O)ccc2c(-c3ccccc3)cc(=O)oc12,?,0,0,0,?,14.6µM
CCc1cc(C(=O)NCC2Cc3cc(-c4ccccc4C(C)=O)ccc3O2)no1 (stereo not given),-,-,-,-,0[9.04 µM],?
